Prx2 Sm inh: inhibitors of Schistosoma mansoni peroxiredoxin 2. actives 0.07% (n = 65,000). AID 448. S. mansoni Prx2 activity coupled to TGR/GSH (TGR is thioredoxin glutathione reductase), NADPH fluorescence loss, qHTS. Potency, µM
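Prx2 inhibition was measured as reduced NADPH consumption when electrons flowed from NADPH through TGR and glutathione to Prx2 and H2O2. Plates were read kinetically over 8 min; enzyme reagents were held at 4 deg C during dispensing.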
LT uptake inh: anthrax lethal toxin internalization inhibition; AID 912; Potency, µM (series often up to 40 µM), for the others: at the top dose activity change, negative = inhibition, actives largely listed as inhibitors; Cells, anthrax lethal toxin internalization, FRET ratio (460/530); actives 0.67% (n = 70,000); note: % is set by controls: 0 for no effect and ±100 for the full control effect; nearly all actives have a fitted effect of over 50% in size
AmpC det inh: AmpC beta-lactamase inhibition, detergent assay; purified AmpC, nitrocefin hydrolysis with detergent; actives 0.09% (n = 71,000); Potency, µM (doses to about 28.7 µM), inactives show at the highest dose activity change, negative = inhibition; P00811; active = well fitted curve in the direction sought with a large enough effect; inconclusive = small, poorly fitted or top-dose-only effect; note: % is set by controls: 0 for no effect and ±100 for the full control effect
Target sequence (P00811 whole entry, looked up): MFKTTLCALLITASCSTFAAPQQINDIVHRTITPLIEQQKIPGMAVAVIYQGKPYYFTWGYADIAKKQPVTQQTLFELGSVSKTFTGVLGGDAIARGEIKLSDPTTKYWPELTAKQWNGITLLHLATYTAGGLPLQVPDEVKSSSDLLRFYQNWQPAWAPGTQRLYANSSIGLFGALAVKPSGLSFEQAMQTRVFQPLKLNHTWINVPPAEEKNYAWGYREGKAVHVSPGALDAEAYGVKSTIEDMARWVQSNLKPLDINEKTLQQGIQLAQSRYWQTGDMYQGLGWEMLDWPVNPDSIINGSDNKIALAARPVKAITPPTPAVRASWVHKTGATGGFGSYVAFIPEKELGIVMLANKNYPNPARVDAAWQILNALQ
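E. coli AmpC (5.3 nM) in 20 mM phosphate pH 7.0 with 0.01% Triton X-100, preincubated 15 min RT with compound; nitrocefin (2 uL of 800 uM stock) hydrolysis followed by 480 nm absorbance every 20 s over 4 min.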
AmpC nodet inh: inhibitors of E. coli AmpC beta-lactamase without detergent. P00811. AmpC nitrocefin hydrolysis, absorbance 480 nm, no detergent. Potency, µM (highest dose often 28.7 µM), inactives show at the top dose activity change, negative = inhibition. actives 1.8% (n = 71,000); note: % of control where 0% means no effect
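AmpC in 20 mM phosphate buffer pH 7.0 was preincubated 15 min at room temperature with compounds. Nitrocefin (800 uM stock) was then added and hydrolysis followed at 480 nm every 20 s for 4 min.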
* marks the source's active call; other numbers are inactive results; [ ] = dose if it differs, or a comment. Hits are enriched below; roughly 2.6% of the tested compounds scored in any of these assays. Unless noted, calls come from the whole dose curve. Potency is the fitted concentration of half-maximal effect.

For CCn1c(SCC(=O)N2CCOCC2)nc(O)cc1=O the results were Prx2 Sm inh >57, LT uptake inh -5%, AmpC det inh 13% and AmpC nodet inh 4µM*[single pt active].
Screening O=C(CC1Oc2ccccc2NC1=O)NC1CC1 (stereo not drawn) returned Prx2 Sm inh >57, LT uptake inh 0%, AmpC det inh 11% and AmpC nodet inh 1%.
Screening CC(C)(C)NC(=O)C(c1ccco1)N(C(=O)Cn1nnc(-c2ccc(F)cc2)n1)c1ccccc1F (stereo not drawn) returned LT uptake inh inconclusive, AmpC det inh -1% and AmpC nodet inh 78%.
Screening Cc1ccc2c(c1)nnn2C1CCN(C(=O)c2cccs2)CC1 returned Prx2 Sm inh >57, LT uptake inh 0%, AmpC det inh 5% and AmpC nodet inh 0%.
CC1CCCC(C)N1c1nnc(N)s1 (stereo not drawn) was read as Prx2 Sm inh >57, LT uptake inh -6%, AmpC det inh 12% and AmpC nodet inh 4µM*[single pt active].
For Oc1ccccc1-c1cc(-c2ccc3c(c2)OCCO3)n[nH]1 the results were Prx2 Sm inh >57, LT uptake inh 20µM*, AmpC det inh 12% and AmpC nodet inh -6%.
`Cc1cc(Nc2ccccc2)nc(-c2ccccc2O)n1` gave Prx2 Sm inh >57, LT uptake inh 13µM*, AmpC det inh -3% and AmpC nodet inh 3%.
`CN(CCc1ccc(Cl)c(Cl)c1)CCN1CCCCCC1` gave Prx2 Sm inh >57, LT uptake inh inconclusive, AmpC det inh -4% and AmpC nodet inh 28%.
`Cc1cc(C(=O)CSc2nnnn2-c2ccc(O)cc2)c(C)n1Cc1ccc2c(c1)OCO2` gave Prx2 Sm inh >57, LT uptake inh inconclusive, AmpC det inh -5% and AmpC nodet inh 13µM*.
O=C(Cn1c(-c2ccccc2)noc1=O)Nc1ccc(S(=O)(=O)N2CCOCC2)cc1 was read as Prx2 Sm inh >57, LT uptake inh -5%, AmpC det inh -8% and AmpC nodet inh 19%.
Screening Nc1nc(-c2ccccc2)cc(-c2ccccc2O)n1 returned Prx2 Sm inh >57, LT uptake inh 10%, AmpC det inh 9% and AmpC nodet inh 6%.
Screening Cc1nn(-c2ccc(Cl)cc2)c2sc(C(=O)N3CCN(C(=O)c4ccco4)CC3)cc12 returned Prx2 Sm inh >57, LT uptake inh 0%, AmpC det inh -2% and AmpC nodet inh 43%.
`Cc1[nH]c2c(C)ccc(C)c2c1CC(=O)O` gave Prx2 Sm inh >57, LT uptake inh -8%[8 µM], AmpC det inh -1%[5.75 µM] and AmpC nodet inh 2%[5.75 µM].
CC1CCc2nn(CC(=O)NCCN3CCOCC3)cc2C1 (stereo not drawn) was read as Prx2 Sm inh >57, LT uptake inh -4%, AmpC det inh 6% and AmpC nodet inh -11%.
`CN1CCN(C(=O)c2cn(C)c3ccc(S(=O)(=O)N(C)C4CCCCC4)cc3c2=O)CC1` gave Prx2 Sm inh >57, LT uptake inh -23%, AmpC det inh 12% and AmpC nodet inh 27%.
`O=C(O)Cc1cc(Cl)ccc1O` gave Prx2 Sm inh >57, LT uptake inh -7%[8 µM], AmpC det inh -5%[5.75 µM] and AmpC nodet inh -13%[5.75 µM].
CN1c2cc3c(cc2N=C(c2ccc(C(=O)O)cc2)c2ccccc21)C(C)(C)CCC3(C)C was read as LT uptake inh 10µM*.
For Cn1c(=O)c2nc(-c3ccc(Cl)cc3Cl)oc2c2ccccc21 the results were Prx2 Sm inh >57, LT uptake inh -19%, AmpC det inh 13% and AmpC nodet inh 2.5µM*.
For COc1ccccc1S(=O)(=O)Cc1ccc(C(=O)NCCN2CCCCCC2)o1 the results were Prx2 Sm inh >57, LT uptake inh -17%, AmpC det inh 10% and AmpC nodet inh 4µM*[single pt active].
`CCc1ccc(Cn2nnc(C(=O)Nc3ccc(OC)cc3OC)c2N)cc1` gave Prx2 Sm inh >57, LT uptake inh -10%, AmpC det inh 10% and AmpC nodet inh 4µM*[single pt active].
Screening O=C1CC(N(Cc2ccc3c(c2)OCO3)C(=O)Nc2ccc(F)cc2)C(=O)N1c1ccccc1 (stereo not drawn) returned Prx2 Sm inh >57, LT uptake inh inconclusive, AmpC det inh -1% and AmpC nodet inh 22%.
For Fc1ccc(C2CC(c3ccccc3)Nc3ncnn32)cc1 (stereo not drawn) the results were Prx2 Sm inh >57, LT uptake inh -11%, AmpC det inh 14% and AmpC nodet inh 4µM*[single pt active].
O=c1c2ccccc2nc(CN2CCCCCC2)n1-c1ccc(F)cc1 was read as Prx2 Sm inh >57, LT uptake inh inconclusive, AmpC det inh 23% and AmpC nodet inh 4%.
Screening COc1ccccc1C(=O)n1nc(-c2cccnc2)nc1N returned Prx2 Sm inh >57, LT uptake inh 28%, AmpC det inh 13% and AmpC nodet inh 4µM*[single pt active].
`CCCN1C(=O)c2cc(C(=O)NC3CCCCCC3)ccc2C1O` (stereo not drawn) gave Prx2 Sm inh >57, LT uptake inh -4%, AmpC det inh 15% and AmpC nodet inh 4µM*[single pt active].
Screening c1ccc(C2CC(c3ccccc3)n3ncnc3N2)cc1 (stereo not drawn) returned Prx2 Sm inh >57, LT uptake inh 7%, AmpC det inh 0% and AmpC nodet inh 16%.
`Cc1ccc(N2C(=O)c3ccccc3C2O)nc1` (stereo not drawn) gave Prx2 Sm inh >57, LT uptake inh 14%, AmpC det inh 12% and AmpC nodet inh 4µM*[single pt active].
`COc1cc(C2C3=C(Nc4ncnn42)c2ccccc2CC3)cc(OC)c1OC` (stereo not drawn) gave Prx2 Sm inh >57, LT uptake inh inconclusive, AmpC det inh 1% and AmpC nodet inh 99%.
For Cc1ccccc1-c1nc(CN2CCC(C(=O)NC3CCN(Cc4ccccc4)CC3)CC2)c(C)o1 the results were Prx2 Sm inh >57, LT uptake inh inconclusive, AmpC det inh 4% and AmpC nodet inh 10%.
For CCCN1CCN(CCCNC(=O)c2cc3c(=O)n(C)c4ccccc4c3n2C)CC1 the results were Prx2 Sm inh >57, LT uptake inh 13µM*, AmpC det inh 12% and AmpC nodet inh 4µM*[single pt active].
`CCOC(=O)c1nnn(CC(=O)Nc2cc(Cl)ccc2C)c1C(=O)OCC` gave Prx2 Sm inh >57, LT uptake inh 7.9µM*, AmpC det inh -3% and AmpC nodet inh 16%.
Cc1ccc2oc(=O)c3cnn(CC(=O)N4CCCc5ccccc54)c3c2c1 was read as LT uptake inh 14%, AmpC det inh 6% and AmpC nodet inh 36%.
Screening CCCCC(=O)Nc1cc(NC(=O)CCCC)cc(C(=O)O)c1 returned Prx2 Sm inh >57, LT uptake inh 5%, AmpC det inh -5% and AmpC nodet inh 0%.
`COc1ccccc1S(=O)Cc1ccc(C(=O)NC2CCCC2)o1` (stereo not drawn) gave Prx2 Sm inh >57, LT uptake inh -19%, AmpC det inh 11% and AmpC nodet inh 4µM*[single pt active].
